Compound activity as filed in PubChem.
Shown are actives, neighbours in structure and some others; about 1.8% of the full set was active somewhere.
PAD4 FP inh: human PAD4 inhibitors, primary screen, biochemical, fluorescence polarization, 1536-well format; AID 485272, 2010; inhibition, % at 6.36 µM; recombinant PAD4, RCA probe fluorescence polarization; actives 0.41% (n = 330,000); Protein-arginine deiminase type-4 (Homo sapiens), Q9UM07;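 active means percent inhibition above a cutoff equal to the mean of all tested compounds plus 3 SD, cut at about 15% in these data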;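 further: 0% = PAD4 with RCA probe and DMSO and 100% = probe without PAD4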
GSTO1 inh: inhibitors of recombinant GSTO1, primary screen, counter-screen for RBBP9 inhibitor project, biochemical, fluorescence polarization | activity-based probe fluorescence polarization | inhibition, % at 5.96 µM | actives 1.1% (n = 300,000);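 active means inhibition above the campaign mean inhibition plus 3 SD, cut at about 35% in these data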;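 further: 0% = GSTO1-1 with DMSO and 100% = wells lacking GSTO1-1 enzyme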
LYPLA2 counter: LYPLA2 inhibitors, primary screen, counter-screen for PME1 inhibitor project, biochemical, fluorescence polarization, FP-Rh probe ABPP; Acyl-protein thioesterase 2 (Homo sapiens), O95372; recombinant LYPLA2; inhibition, % at 5.9 µM; actives 0.38% (n = 320,000);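 active means inhibition above the screen-wide mean plus 3 SD, limit set per campaign, cut at about 26% in these data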;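 further: 0% = LYPLA2 with DMSO and 100% = wells lacking LYPLA2 enzyme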
Target sequence (O95372 whole entry, looked up): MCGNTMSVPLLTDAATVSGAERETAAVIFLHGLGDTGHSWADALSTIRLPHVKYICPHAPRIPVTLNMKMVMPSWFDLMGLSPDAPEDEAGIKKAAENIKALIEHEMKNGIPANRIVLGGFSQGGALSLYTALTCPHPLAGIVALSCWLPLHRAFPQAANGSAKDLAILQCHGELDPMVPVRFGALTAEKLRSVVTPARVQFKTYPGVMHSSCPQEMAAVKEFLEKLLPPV
PME-1 primary: PME-1 inhibitors via competitive probe labeling, primary screen, biochemical, fluorescence polarization, FP-Rh probe, HTS; Protein phosphatase methylesterase 1 (Homo sapiens), Q9Y570; recombinant PME-1; inhibition, % at 5.9 µM; actives 0.53% (n = 320,000); AID 2130, 2009;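 active means inhibition above the campaign mean of all compounds plus 3 SD, cut at about 26% in these data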;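 further: competitive labeling of PME-1 active site by serine hydrolase directed probe; 0% = PME-1 with DMSO and 100% = wells lacking PME-1 enzyme; inhibitors block probe labeling so polarization falls and inhibition rises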
Target sequence (Q9Y570 whole entry, looked up): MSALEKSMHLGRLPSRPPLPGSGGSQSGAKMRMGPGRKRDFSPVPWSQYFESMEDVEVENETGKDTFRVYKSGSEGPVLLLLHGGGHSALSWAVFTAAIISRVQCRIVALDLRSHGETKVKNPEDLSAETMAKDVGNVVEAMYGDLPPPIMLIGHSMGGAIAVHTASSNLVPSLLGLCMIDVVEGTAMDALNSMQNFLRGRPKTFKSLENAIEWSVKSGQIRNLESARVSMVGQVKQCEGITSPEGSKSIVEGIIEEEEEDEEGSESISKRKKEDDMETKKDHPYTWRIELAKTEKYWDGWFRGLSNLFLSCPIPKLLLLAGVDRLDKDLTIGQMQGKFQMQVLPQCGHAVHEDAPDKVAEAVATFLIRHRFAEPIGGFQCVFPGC
Fam108B counter: mouse Fam108B serine hydrolase inhibitors, primary screen, counter-screen for RBBP9 inhibitor project, biochemical, fluorescence polarization. recombinant Fam108B, FP-Rh probe fluorescence polarization. inhibition, % at 9.51 µM. actives 0.33% (n = 300,000). AID 1947, 2009;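 active means inhibition above the screen mean inhibition plus 3 SD, computed separately per campaign, cut at about 18% in these data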;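 further: inhibitors lower polarization as less probe binds the enzyme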
LYPLA1 counter: LYPLA1 inhibitors, primary screen, counter-screen for PME1 inhibitor project, biochemical, fluorescence polarization, FP-Rh probe ABPP; recombinant LYPLA1; AID 2174, 2009; Acyl-protein thioesterase 1 (Homo sapiens), O75608; inhibition, % at 5.9 µM; actives 0.16% (n = 320,000);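 active means inhibition above the mean of all tested compounds plus 3 SD, set per campaign, cut at about 14% in these data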;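 further: inhibitors block serine hydrolase probe labeling of LYPLA1 so polarization falls; 0% = enzyme with DMSO and 100% = wells lacking LYPLA1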
Fam108b inh conf: mouse Fam108b serine hydrolase inhibitors, confirmation, counter-screen for RBBP9 inhibitor project, biochemical, fluorescence polarization, triplicate. inhibition, % at 9.51 µM. AID 1978, 2009. actives 44% (n = 930). shares compounds with Fam108B counter. recombinant Fam108b, FP-Rh probe fluorescence polarization;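 active means inhibition above a limit from the primary screen, the mean over all compounds plus 3 SD, cut at about 19% in these data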;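 further: 0% = median of active Fam108b wells and 100% = catalytically dead S170A mutant; inhibitors free the probe so polarization falls as inhibition rises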
Fam108b inh: inhibition of mouse Fam108b by HTS hits, late-stage follow-up, biochemical, gel-based ABPP, soluble recombinant form | shares compounds with Fam108B counter | fluorophosphonate probe | inhibition, % at 20 µM | actives 44% (n = 260) | AID 588649, 2011; in the data active means inhibition above about 40%
* = called active by the depositor; x = not tested or not shown.

SMILES	PAD4 FP inh	GSTO1 inh	LYPLA2 counter	PME-1 primary	Fam108B counter	LYPLA1 counter	Fam108b inh conf	others
O=C1c2ccccc2NC(c2ccc(F)cc2)N1Cc1ccccc1 (stereo not given)	-5.4	9.6	-1.1	0.1	0.8	0.8	x
CCOC(=O)C1=C(C)N=c2s/c(=C\c3ccc(O)c([N+](=O)[O-])c3)c(=O)n2C1c1ccccc1OC (stereo not given)	-0.3	34.1	-0.5	5.9	27.6*	2.1	45.1*
COc1cccc(C(=O)/C=C/Nc2ccc(S(=O)(=O)Nc3cccc(C(C)=O)c3)cc2)c1	0.7	-27.6	-15.8	-3.3	21.7*	-19.8	-11.4
CN(C)c1ccc(NC(=O)Nc2csc3ccccc23)cc1	-1.0	13.0	-6.6	18.6	19.4*	-15.9	26.7*
Cc1cc(C)nc(SCc2cc(=O)c(OC(=O)c3ccc(S(=O)(=O)N4CCCC4)cc3)co2)n1	-1.9	1.5	-0.2	7.0	-2.7	-1.7	x
COc1cc2c(cc1NC(=O)Nc1ccc(C)cc1)oc1ccccc12	0.6	-14.4	-17.6	11.7	4.6	-7.2	x
CC(=NNC(=O)c1cccc(Cl)c1)C1C(=O)c2ccccc2C1=O	x	x	x	x	x	x	x	Fam108b inh=0.0
Cc1ccc(C(=O)O)cc1N1C(=O)c2cccc3c([N+](=O)[O-])ccc(c23)C1=O	0.5	-9.7	6.9	31.7*	27.0*	1.5	22.9*
N#CC1=C(N)Oc2n[nH]c(-c3cccs3)c2C1c1ccoc1 (stereo not given)	-2.0	6.4	-0.5	5.3	1.3	0.7	x
COc1ccc(OCC(=O)Nc2cc(S(=O)(=O)N3CCCCC3)ccc2OC)cc1	-0.5	-1.2	-3.5	19.7	-1.7	0.3	x
CCN1CCN(C(=O)c2ccc(Cl)c(S(=O)(=O)N3CCOCC3)c2)CC1	-1.9	-5.7	1.2	-1.4	-0.4	-1.5	x
CN(/N=C/c1ccc(O)cc1O)c1nc(-c2ccccc2)cc(-c2ccccc2)n1	-4.8	-3.3	7.6	23.4	32.7*	-9.2	19.1*
Cc1cccc(C)c1NC(=O)CN(C)C(=O)CC1Sc2ccccc2NC1=O (stereo not given)	-0.1	1.6	-1.1	2.8	2.6	1.9	x
N#C/C(=N\Nc1ccc(S(=O)(=O)N2CCc3ccccc32)cc1)C(N)=S	-9.5	-16.0	-11.4	11.7	21.5*	-9.9	27.0*
Cc1cc(N/N=C/c2ccc(O)c(C)c2O)nc(-c2ccccc2O)n1	3.2	-20.1	0.8	61.9*	43.0*	-15.5	-6.3
Cn1c(CNC(=O)c2ccc(Cl)cc2)nnc1SCC(=O)NC1CCCC1	1.4	-9.1	-1.6	0.8	1.3	-3.3	x
COc1cccc2c1C(=O)c1c(O)c3c(c(O)c1C2=O)C[C@@](O)(C(C)=O)C[C@@H]3O[C@H]1C[C@H](N)[C@H](O)[C@H](C)O1	x	x	x	x	x	x	x	Fam108b inh=0.0
O=c1oc(-c2ccccc2F)nc2scc(-c3ccccc3)c12	1.9	-8.8	-4.3	-11.9	55.4*	-3.1	54.4*	Fam108b inh=80.0*
Cc1oc2c(cc(NS(=O)(=O)c3ccc(C(C)C)cc3)c3ccccc32)c1C(=O)O	-5.3	3.9	0.8	4.4	1.5	-9.3	x
CCCCNC(=O)c1sc(=S)n2c1[nH]c(=O)c1ccccc12	-1.5	-109.8	6.7	16.7	26.8*	5.2	32.4*	Fam108b inh=25.0
CN(C)S(=O)(=O)c1cccc(NC(=S)Nc2cc(Cl)cc(Cl)c2)c1	0.4	-8.6	-5.7	-1.4	-18.9	-6.1	x
Brc1ccc(-c2csc(Nc3nc(-c4ccc(Br)cc4)cs3)n2)cc1	-3.1	0.2	1.1	22.2	50.2*	-7.9	33.7*	Fam108b inh=85.0*
Cc1ccc(C)c(-n2c3nc(=O)[nH]c(=O)c-3cc3cc([N+](=O)[O-])ccc32)c1	3.1	-10.3	10.0	36.0*	26.2*	5.7	34.9*	Fam108b inh=70.0*
COc1ccc(C(=O)N2CCC(O)(c3ccc(Cl)cc3)CC2)cc1OC	5.1	1.1	0.5	0.6	2.3	0.6	x
Cc1ccc(S(=O)(=O)N(C)C)cc1NC(=O)c1cc(=O)c2ccccc2o1	-3.6	5.8	-2.9	2.3	21.0*	-3.3	32.9*	Fam108b inh=0.0
SMILES	PAD4 FP inh	GSTO1 inh	LYPLA2 counter	PME-1 primary	Fam108B counter	LYPLA1 counter	Fam108b inh conf	others
O=C(Nc1cccc(-c2csc(Nc3cccc(C(F)(F)F)c3)n2)c1)c1cc([N+](=O)[O-])cc(C(F)(F)F)c1	-2.2	-1.3	-10.1	2.4	18.6*	-6.8	2.4
CNCc1ccccc1Sc1cccc(O)c1	1.9	3.6	7.3	-2.1	0.4	2.6	x
CC(=O)NCCn1ccc2ccccc21	-3.4	10.7	-9.1	-5.9	22.0*	-0.6	4.8
Cc1cc(O)c(CN2CCN(S(=O)(=O)c3cccs3)CC2)cc1C(C)C	-1.5	x	-2.0	-3.6	x	0.2	x
COc1cccc(-n2c(SCc3cc(=O)oc4cc(O)c(O)cc34)nc3ccccc3c2=O)c1	4.8	26.7	-9.1	20.4	26.0*	-13.3	46.4*	Fam108b inh=85.0*
O=[N+]([O-])c1ccc(O)c(/C=N/NC(=S)Nc2ccc(Cl)cc2Cl)c1	-1.7	16.6	-1.4	10.3	42.6*	5.3	48.5*
CC1=NN(CCC#N)C(=O)/C1=C/c1ccc(N(C)C)cc1	-20.8	23.1	9.2	-1.4	1.9	1.2	x
Oc1ccccc1N1CCN(CC(O)COCc2ccccc2Cl)CC1 (stereo not given)	-2.7	6.9	5.9	-1.0	-1.3	1.8	x
COc1cc2c(cc1NC(=S)Nc1cccc(C(F)(F)F)c1)oc1ccccc12	-2.7	-3.3	-10.6	-1.1	24.4*	-3.9	44.6*	Fam108b inh=85.0*
CC(C)N1CC=C2C(C#N)=C(N)C(C#N)(C#N)C(c3ccccc3)C2C1 (stereo not given)	6.5	9.1	-1.4	0.5	2.8	1.4	x
COc1ccc(/C=C(\C#N)C(=O)Nc2cccc(C)n2)cc1	1.2	13.2	8.3	3.6	2.8	1.1	x
Cc1[nH]c2ccccc2c1/C=N/NC(=O)C1CC1(c1ccccc1)c1ccccc1 (stereo not given)	-5.7	-2.3	-6.7	41.8*	21.1*	-7.6	15.6
CCOc1cc(/C=C2/SC(=S)N(CC(=O)O)C2=O)ccc1OC(=O)c1cccs1	-0.1	-64.3	-19.3	-31.9	-12.9	-10.1	x
CCc1cc(/C(Cc2ccc3ccccc3n2)=N\O)c(O)cc1O	-5.8	7.7	16.5	34.0*	25.2*	8.2	30.1*
